Results filed as inconclusive are left out. The source made the active and inactive calls. Unless noted, no rule for the calls is given here.
Tests used:
[1] = qHTS profiling of the MIPE4 collection as inhibitors of Plasmodium falciparum (3D7) proliferation (AID 743344);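 also: scaled between DMSO vehicle wells and 0.29 µM artemisinin as full inhibition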; details: P. falciparum 3D7 in erythrocytes, SYBR Green DNA fluorescence, 72 h; at 28.5 µM unless noted
How it was run: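 Erythrocytes infected with P. falciparum (0.3% parasitemia, 2.5% hematocrit) incubated with compounds 72 h at 37 C, 5% CO2. Lysis with saponin/Triton buffer containing SYBR Green I, overnight at room temperature in the dark; DNA fluorescence (485/535 nm) normalised to 0.29 uM artemisinin and DMSO.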

[2] = qHTS Assay for Identifying Gametocytocidal Compounds (AID 743244; active = well fitted curve in the direction sought with a large enough effect;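 also: % is scaled to controls: 0 for no effect and ±100 for the full control effect; actives lower the fluorescent signal which means gametocytes are killed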); details: P. falciparum 3D7 stage III-V gametocytes, alamarBlue, 72 h; max response: stronger effect = lower value
How it was run: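 P. falciparum 3D7 stage III–V gametocytes (20,000 cells/well) were exposed to compounds for 72 h at 37 °C, 5% CO2. AlamarBlue was then added for 24 h; decreased resorufin fluorescence (Ex 525/Em 598 nm) indicated loss of viability.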

CCCCc1oc2ccc(NS(C)(=O)=O)cc2c1C(=O)c1ccc(OCCCN(CCCC)CCCC)cc1
parasite growth, % of DMSO control [1]: 7.48%

CC(C)(C)NC(=O)[C@H]1CC[C@H]2[C@@H]3CC[C@H]4NC(=O)C=C[C@]4(C)[C@H]3CC[C@]12C
parasite growth, % of DMSO control [1]: 60.2%

CCn1cc(C(=O)O)c(=O)c2cc(F)c(N3CCNCC3)nc21
max response [2]: 0.203% (inactive)
parasite growth, % of DMSO control [1]: 35.6%

COCCCOc1cc(C[C@@H](C[C@H](N)[C@@H](O)C[C@H](C(=O)NCC(C)(C)C(N)=O)C(C)C)C(C)C)ccc1OC
max response [2]: 13.7% (inactive)
parasite growth, % of DMSO control [1]: 40.6%

CCOC(=O)[C@H](CCc1ccccc1)N[C@H]1CCc2ccccc2N(CC(=O)O)C1=O
parasite growth, % of DMSO control [1]: 9.1%

Cc1onc(-c2ccccc2Cl)c1C(=O)N[C@@H]1C(=O)N2[C@@H]1SC(C)(C)[C@@H]2C(=O)O
max response [2]: -11.3% (inactive)
parasite growth, % of DMSO control [1]: 86.7%

COc1nc(N)nc2c1ncn2[C@@H]1O[C@H](CO)[C@@H](O)[C@@H]1O
max response [2]: 4.43% (inactive)
parasite growth, % of DMSO control [1]: 77.9%

CN1CCN(c2c(F)cc3c(=O)c(C(=O)O)cn(CCF)c3c2F)CC1
max response [2]: 1.63% (inactive)
parasite growth, % of DMSO control [1]: 86.6%

C#CCN[C@@H]1CCc2ccccc21
max response [2]: -0.979% (inactive)
parasite growth, % of DMSO control [1]: 95.8%

N[C@@H](C(=O)N[C@@H]1C(=O)N2C(C(=O)O)=C(Cl)CS[C@H]12)c1ccccc1
max response [2]: 19.9% (inactive)
parasite growth, % of DMSO control [1]: 80.9%

O=C(NCC1CN(c2ccc(N3CCOCC3=O)cc2)C(=O)O1)c1ccc(Cl)s1 (stereo not given)
parasite growth, % of DMSO control [1]: 74.4%

Cn1nnc2c(C(N)=O)ncn2c1=O
max response [2]: -7.58% (inactive)
parasite growth, % of DMSO control [1]: 97.2%

From PubChem BioAssay (NCATS)
